The list is not random: actives were taken first. Their share in the collection is about 21%.
DRD3 antagonist – D3 dopamine receptor (human) antagonism | D3R cells, DiscoveRx beta-arrestin luminescence, antagonist mode; hits give low values | max response, negative = inhibition, % | actives 2.5% (n = 360,000) | AID 652054; in the data active = max response below about -50%; inconclusive = no clear call, values can overlap the other calls; note: % is set by controls: 0 for no effect and ±100 for the full control effect
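Cells plated overnight at 1500 cells/well, then exposed to library compounds with dopamine controls for 90 minutes at 37 degrees C. DiscoveRx reagent added for 30–60 minutes at room temperature; luminescence read, quantitative HTS format.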
IL1B secr inh – inhibitors of inflammasome signaling (IL-1 beta secretion); AID 743279; activity change, % at 57.5 µM; actives 4.7% (n = 360,000); THP-1 LPS/ATP IL-1B secretion, AlphaLISA, 16 h; hits give low values; in the data active = activity change below about -50%; inconclusive = mostly about -30% to -49%; note: % is set by controls: 0 for no effect and ±100 for the full control effect
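Secreted IL-1B measured by AlphaLISA bead assay after 16 h compound exposure of THP-1 cells; compounds (final up to 57.5 uM) added 1 h before LPS (250 ng/mL) and ATP (1.25 mM) stimulation; lower signal means less secretion.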
D3 ag – activates the human D3 dopamine receptor. D3R DiscoveRx beta-arrestin cells, luminescence, 90 min. max activation, %. actives 0.58% (n = 410,000). P35462. AID 652048; in the data active = max activation above about 30%; note: 0% is about no effect
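Agonist-mode cell screen: cells plated at 1500/well and incubated overnight at 37 °C, then exposed to library compounds for 90 min at 37 °C. Detection reagent was added for 30–60 min at room temperature, and luminescence was read.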
TDP1 cell CPT – DT40-hTDP1 cell growth loss with CPT; chicken DT40 Tdp1-/-;hTDP1 cells + 20 nM CPT, ATP luminescence, 48 h; Potency, µM (highest dose often 46.2 µM), for inactives: at the highest dose activity change, negative = growth inhibition, most hits filed as inhibitors; actives 12% (n = 420,000); AID 686979; note: potency is the fitted concentration of half-maximal effect; % is set by controls: 0 for no effect and ±100 for the full control effect; nearly all actives have a fitted effect of over 55% in size
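Chicken DT40 Tdp1-/- cells complemented with human TDP1, 400 cells/well, exposed to compounds plus 20 nM camptothecin for at least 48 h at 37 C; viability read as ATP content by CellTiter-Glo luminescence.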
DT40 TDP1 no CPT – qHTS for Inhibitors of human tyrosyl-DNA phosphodiesterase 1 (TDP1): qHTS in cells in absence of CPT; Potency, µM (highest dose often 46.2 µM), for inactives: top-dose activity change, negative = growth inhibition, usual class: inhibitors; AID 686978, 2013; actives 15% (n = 420,000); DT40 Tdp1-/- hTDP1 cells, no CPT, ATP luminescence, 48 h; note: potency is the fitted concentration of half-maximal effect; % is set by controls: 0 for no effect and ±100 for the full control effect; nearly all actives have a fitted effect of over 55% in size
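Luminescent ATP content (CellTiter-Glo) served as the growth readout. Knockout chicken DT40 cells expressing human TDP1 were exposed to compounds without camptothecin for a minimum 48 hr at 37 °C.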
ClpP mod – qHTS Assay for Activators of ClpP; ATP-dependent Clp protease proteolytic subunit (Bacillus subtilis (strain 168)), P80244; purified B. subtilis ClpP, FRET peptide cleavage, 20 min; Potency, µM (titrated, usually from 57.5 µM), without a hit: at the highest dose activity change, negative = active; actives 1.9% (n = 340,000); AID 651965, 2013; active = well fitted falling curve with a large enough effect; inconclusive = small, poorly fitted or top-dose-only effect; inactive = no such curve, though single readings can be large or run the other way; note: potency is the fitted concentration of half-maximal effect; the source files actives as falling curves though it sought activators and does not explain the sign; nearly all actives have a fitted effect of over 65% in size
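Purified B. subtilis ClpP, 10 microg/mL final in Tris/HCl pH8 with KCl, BSA, glycerol and Tween-20, cleaved an Abz/nitrotyrosine-quenched decapeptide. Fluorescence (ex 320, em 430) was read at 0 and 20 min at room temperature. Delta was normalized to 5.8 microM ADEP and DMSO/no-enzyme controls.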
* = called active by the depositor; [ ] = remark or other dose. Unless noted, calls come from the whole dose curve; as a rule, active = well fitted inhibition curve with a large enough effect; inconclusive = small, poorly fitted or top-dose-only effect; inactive = flat fitted curve, though single readings scatter.

How did CCOC(=O)c1cn(CC)c2cc(N3CCN(C)CC3)c(F)cc2c1=O do in these assays?
DRD3 antagonist: 14.8; IL1B secr inh: -16.2; D3 ag: 2.1; TDP1 cell CPT: -9.7%; DT40 TDP1 no CPT: 2.9%; ClpP mod: 4.2%

Results for COc1ccc(OC)c(S(=O)(=O)N/N=C(/C)c2c[nH]c3ccccc23)c1 ?
DRD3 antagonist: -7.8; IL1B secr inh: 35.1; D3 ag: 0.2; TDP1 cell CPT: -15.6%; DT40 TDP1 no CPT: 12.3%; ClpP mod: -1.2%

What do the screens show for `Cc1onc(-c2ccccc2Cl)c1C(=O)O/N=C(\N)c1ccccc1`?
DRD3 antagonist: 11.6; IL1B secr inh: -74.5*; D3 ag: 3.8; TDP1 cell CPT: inconclusive; DT40 TDP1 no CPT: inconclusive; ClpP mod: -0.6%

What do the screens show for `CCOc1ccccc1CNC(=O)c1cc(-c2ccc(Cl)s2)nc2ccccc12`?
D3 ag: 6.5; TDP1 cell CPT: -76.6%; DT40 TDP1 no CPT: 13µM*; ClpP mod: 28.2µM*

How did C[C@@H]1CN([C@@H](C)CO)C(=O)CCCn2nncc2CO[C@H]1CN(C)Cc1cccnc1 do in these assays?
DRD3 antagonist: -1.2; IL1B secr inh: -11.8; D3 ag: 1.1; TDP1 cell CPT: -3.4%; DT40 TDP1 no CPT: -1.5%; ClpP mod: -1.0%

How did CNc1cnc(-c2ccc(F)c(F)c2F)cn1 do in these assays?
DRD3 antagonist: -4.2; IL1B secr inh: 13.5; D3 ag: -9.1; TDP1 cell CPT: 0.0%; DT40 TDP1 no CPT: 2.9%; ClpP mod: 4.7%

Results for O=C1CC(C(=O)N2CCN(c3ccccc3O)CC2)CN1Cc1ccccc1 (stereo not drawn) ?
DRD3 antagonist: inconclusive; IL1B secr inh: 12.1; D3 ag: -4.1; TDP1 cell CPT: 5.3%; DT40 TDP1 no CPT: -20.6%; ClpP mod: -0.2%

What do the screens show for `Cc1ccc(/C=C/c2onc(C)c2S(=O)(=O)N2CCC(C(=O)NCc3ccc(Cl)cc3)CC2)cc1`?
D3 ag: -5.0; TDP1 cell CPT: -29.9%; DT40 TDP1 no CPT: -16.9%; ClpP mod: -2.8%

How did CCCCCCC[n+]1ccc(/C=C/c2c(C)[nH]c3ccccc23)c2ccccc21 do in these assays?
TDP1 cell CPT: 1.26µM*; DT40 TDP1 no CPT: 1.26µM*; ClpP mod: -2.2%

How did COC(=O)c1ccc(/C=C(\C#N)c2nc3ccccc3s2)cc1 do in these assays?
DRD3 antagonist: -13.3; IL1B secr inh: 44.0; D3 ag: -13.4; TDP1 cell CPT: -12.5%; DT40 TDP1 no CPT: -4.2%; ClpP mod: -1.1%

Results for O=C(NC1(C(F)(F)F)C(=O)Nc2c1c(=O)[nH]c(=O)n2-c1ccccc1)c1ccccc1Cl (stereo not drawn) ?
D3 ag: -2.5; TDP1 cell CPT: -15.4%; DT40 TDP1 no CPT: -20.0%; ClpP mod: -1.8%

What do the screens show for `O=C(Nc1nccs1)C1CC=CCC1C(=O)OCC(F)(F)C(F)F` (stereo not drawn)?
DRD3 antagonist: 4.0; IL1B secr inh: 9.6; D3 ag: 1.4; TDP1 cell CPT: 0.7%; DT40 TDP1 no CPT: -0.5%; ClpP mod: 1.2%

Results for COc1cccc(NC(=O)CCNC(=O)Cn2cnc3ccccc3c2=O)c1 ?
D3 ag: -11.5; TDP1 cell CPT: 4.4%; DT40 TDP1 no CPT: 5.3%; ClpP mod: -1.3%

How did COc1ccc(-c2c(C)cc3oc(=O)cc(-c4ccccc4)c3c2C)cc1 do in these assays?
DRD3 antagonist: 0.0; IL1B secr inh: 9.8; D3 ag: 12.7; TDP1 cell CPT: 23.1µM*; DT40 TDP1 no CPT: inconclusive; ClpP mod: -19.1%

What do the screens show for `O=C(O)CCCn1cc(NC(=O)COc2ccc([N+](=O)[O-])cc2)cn1`?
DRD3 antagonist: 17.8; IL1B secr inh: -7.7; D3 ag: 8.4; TDP1 cell CPT: -4.4%; DT40 TDP1 no CPT: -9.1%

How did COC(=O)C1=C(C#N)NC(C)=C(C(=O)OC(C)C)C1c1cccc([N+](=O)[O-])c1 (stereo not drawn) do in these assays?
D3 ag: 7.4; TDP1 cell CPT: 29.9µM*; DT40 TDP1 no CPT: 18.8µM*

Results for Cc1ccc(C2C=C(c3ccccc3)Nc3nc(NS(=O)(=O)c4ccccc4)nn32)cc1 (stereo not drawn) ?
D3 ag: 6.5; TDP1 cell CPT: -58.7%; DT40 TDP1 no CPT: inconclusive; ClpP mod: 4.4%

Results for O=[N+]([O-])c1ccc2nc(-c3ccccc3)[nH]c2c1 ?
DRD3 antagonist: inconclusive; IL1B secr inh: -68.6*; D3 ag: -6.5; TDP1 cell CPT: inconclusive; DT40 TDP1 no CPT: inconclusive; ClpP mod: -1.3%

What do the screens show for `C=C1CCC[C@]2(C)C[C@H]3OC(=O)C(CN(Cc4ccc(OC)c(OC)c4)CC(C)O)[C@H]3CC12` (stereo partly drawn)?
DRD3 antagonist: -23.7; IL1B secr inh: -97.8*; D3 ag: -0.6; TDP1 cell CPT: inconclusive; DT40 TDP1 no CPT: 18.4µM*; ClpP mod: -1.2%

How did COC(=O)C1CCN(S(=O)(=O)CCNC(=O)c2ccc(F)cc2)CC1 do in these assays?
DRD3 antagonist: -7.3; IL1B secr inh: -26.2; D3 ag: -13.1; TDP1 cell CPT: -16.7%; DT40 TDP1 no CPT: -5.3%

Results for C[C@]12c3[nH]c4ccccc4c3CCN1C(=O)C(CC(=O)NCc1cccc(C(F)(F)F)c1)C[C@@H]2C(=O)N1CCOCC1 (stereo partly drawn) ?
DRD3 antagonist: -5.2; IL1B secr inh: inconclusive; D3 ag: 3.7; TDP1 cell CPT: inconclusive; DT40 TDP1 no CPT: inconclusive; ClpP mod: 0.2%

What do the screens show for `C/C(CCC12CC3CC(CC(C3)C1)C2)=N\NC(N)=S`?
DRD3 antagonist: inconclusive; IL1B secr inh: -5.3; D3 ag: -19.2; TDP1 cell CPT: 14.6µM*; DT40 TDP1 no CPT: 16.4µM*; ClpP mod: 0.6%

What do the screens show for `Cc1ccsc1CN(Cc1ccco1)c1cnc(S(C)(=O)=O)nc1C(=O)Nc1ccc(Cl)cc1`?
D3 ag: -8.4; TDP1 cell CPT: inconclusive; DT40 TDP1 no CPT: inconclusive; ClpP mod: -4.8%

What do the screens show for `COc1ccc(NC(=S)N=Nc2c(O)[nH]c3ccccc23)cc1`?
DRD3 antagonist: -10.4; IL1B secr inh: 34.1; D3 ag: -6.7; TDP1 cell CPT: 8.2µM*; DT40 TDP1 no CPT: 5.8µM*; ClpP mod: 2.0%

How did CO[C@H]1C=CO[C@@]2(C)Oc3c(C)c(O)c4c(O)c(c5c(nc6cc(C)ccn65)c4c3C2=O)NC(=O)/C(C)=C\C=C[C@H](C)[C@H](O)[C@@H](C)[C@@H](O)[C@@H](C)[C@H](OC(C)=O)[C@@H]1C do in these assays?
D3 ag: -12.1; TDP1 cell CPT: inconclusive; DT40 TDP1 no CPT: 13.3µM*

How did Cc1ccc2[nH]c3c(c2c1)CN(C(=O)CN1CCN(c2cccc(C)c2C)CC1)CC3 do in these assays?
DRD3 antagonist: 0.0; IL1B secr inh: -10.5; D3 ag: 6.5; TDP1 cell CPT: 23.1µM*; DT40 TDP1 no CPT: 20.6µM*; ClpP mod: -1.5%

Screens as filed in PubChem BioAssay.
